# HPGD inh – blocks human HPGD enzyme activity; 150,000 compounds, 4.3% hits; purified HPGD, NADH fluorescence kinetic, PGE2 substrate; AID 894; Potency, µM, inactives show top-dose activity change, negative = inhibition, actives largely listed as inhibitors; P15428; also: potency is read from the fitted curve at half-maximal effect
#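 20 nM HPGD preincubated 15 min at room temperature with compound in 50 mM Tris-HCl pH 8, 0.01% Tween 20. Started with 1 mM NAD+ and 30 uM prostaglandin E2; NADH fluorescence (360/450 nm) read 5 times over 30-s intervals, last minus first.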
# ALDH1A1 inh – ALDH1A1 (human) enzyme inhibition | 220,000 compounds, 7.3% hits | Purified ALDH1A1, NADH fluorescence, propionaldehyde substrate | Potency, µM (doses to about 75.3 µM), inactives show top-dose activity, negative = inhibition, most hits filed as inhibitors | P00352;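 also: potency is read from the fitted curve at half-maximal effect; plate controls were no enzyme wells and a reference inhibitor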
# Target sequence (P00352 whole entry, looked up): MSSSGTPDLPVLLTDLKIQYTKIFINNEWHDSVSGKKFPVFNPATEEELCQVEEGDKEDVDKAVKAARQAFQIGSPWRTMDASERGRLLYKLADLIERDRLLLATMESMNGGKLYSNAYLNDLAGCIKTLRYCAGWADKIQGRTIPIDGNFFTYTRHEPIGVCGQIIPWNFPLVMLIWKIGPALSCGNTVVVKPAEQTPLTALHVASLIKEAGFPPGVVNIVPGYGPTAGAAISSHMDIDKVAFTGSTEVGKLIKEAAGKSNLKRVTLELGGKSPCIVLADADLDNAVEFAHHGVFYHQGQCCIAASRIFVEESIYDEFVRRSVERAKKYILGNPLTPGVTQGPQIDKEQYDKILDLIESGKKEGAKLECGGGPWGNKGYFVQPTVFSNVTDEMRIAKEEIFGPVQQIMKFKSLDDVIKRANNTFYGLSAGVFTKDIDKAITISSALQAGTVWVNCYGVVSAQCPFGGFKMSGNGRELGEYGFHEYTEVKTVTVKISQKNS
# PNC assembly inh – perinucleolar compartment assembly inhibition. PC3M PTB-GFP, PNC prevalence imaging, 16 h; active compounds read low. activity change (PNC), negative = inhibition, % at 10 µM. 140,000 compounds, 3.1% hits;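 active = readout at or below -70, meaning at least 70% loss of cells showing the perinucleolar compartment, a nuclear body marking cancer cells; inconclusive = readout between -30 and a set limit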;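 also: plate controls were DMSO wells for no effect and camptothecin positive control wells for full effect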
#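 Compounds are pinned in duplicate onto adhered PC3M cells stably expressing GFP-tagged PTB and incubated 16 h at 37 C. Cells are then fixed, nuclei stained with Hoechst, and PNC-positive cells counted.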
# Numbers without * were called inactive; ? = inconclusive; . = no result given; [ ] = dose if it differs, or a comment. Most compounds without a hit are left out; they make up all but 11% or so of the library. Unless noted, calls follow the shape of the dose curve; as a rule, active = well fitted inhibition curve with a large enough effect (not every such curve was filed as active); inconclusive = small, poorly fitted or top-dose-only effect, or another doubt; inactive = no such curve, though single readings can be large or run the other way. Unless noted, % is scaled to controls: 0 for no effect and ±100 for the full control effect.
SMILES,HPGD inh,ALDH1A1 inh,PNC assembly inh
O=C(CN1CCN(c2ncc(C(F)(F)F)cc2Cl)CC1)NCCNc1ncc(C(F)(F)F)cc1Cl,-16.4%,?,24.4
O=C(CSCc1ccc(Br)cc1)NCc1ccccn1,.,-0.6%,.
O=C(CN1CCC(NC(=O)Nc2ccccc2-c2ccccc2)CC1)NCc1ccco1,-3.2%,0.8%,28.3
O=C(O)COc1ccc(/C=C2\SC(=Nc3ccccc3)N(c3ccccc3)C2=O)cc1,.,17.8µM*,.
O=C(Cc1cccs1)NCCCc1ccccc1,.,10.7%,.
C[C@H]1Cc2c(COc3ccccc3)nc3c(c2CO1)CN(S(=O)(=O)c1ccc(C#N)cc1)CC3,-1.6%,6.0%[13.5 µM],.
O=C(c1cccc(S(=O)(=O)N2CCCC2)c1)N1CCCc2ccccc21,.,9.0%,.
CC(=O)Nc1sc(NC(=O)c2ccccc2)nc1-c1cccs1,-6.1%,5.5%,-3.3
Cc1cccc(C)c1OCC(O)CNC(C)(C)C (centres undefined),0.5%,-6.8%,57.1
Cc1ccc(C)c(NC(=O)Cc2csc(-c3ccccc3)n2)c1,-5.1%,17.0%,-18.7
COc1ccc(-c2noc(-c3cccc(Cl)c3)n2)cc1OC,-7.6%,8.2%,33.3
COCCNC(=O)c1cc(-c2cccc(OC)c2)on1,25.1µM*,8.1%,?
CCOC(=O)Cc1csc(/C(=N/O)C(N)=O)n1,-12.3%,28.2µM*,-0.2
O=C(/C=C/c1ccc(OCc2ccccc2)c(OCc2ccccc2)c1)c1cccnc1,-24.6%,7.08µM*,-16.1
COc1ccc(-c2cc(-c3ccccc3)c(C#N)c(S(C)=O)n2)cc1 (centres undefined),?,?,37.0
O=C(c1ccncc1)N1CCC[C@@]2(CCN(C(c3ccccc3)c3ccccc3)C2)C1,-3.3%,-5.0%,.
CC1=NN(c2ccccc2)C(=O)/C1=C\C=C1/N(C)c2ccccc2C1(C)C,-18.8%,-2.7%,-25.0
Cc1cc(C)n(C(=O)CSc2nnc(SCC(=O)n3nc(C)cc3C)s2)n1,.,9.6%,5.6
CCC1=C(OC(=O)N(CC)CC)N2C(=O)OC(=NCCc3c[nH]c4ccccc34)[C@]2(C)[C@H]2C1=CC[C@H]1C(=O)N(CC(=O)OC)C(=O)[C@H]12,-15.2%,?,.
CC(C)OCC1CC(CC(=O)NC(=S)Nc2cccc([N+](=O)[O-])c2)C(=O)O1 (centres undefined),-11.6%,-0.1%,-100.0*
COc1ccc(CCNC(=O)C2CCN(S(=O)(=O)c3cnc[nH]3)CC2)cc1OC,1.8%,9.0%,31.9
COc1ccccc1N/C(=N/S(=O)(=O)c1ccc(C)cc1)c1ccc(Cl)cc1,-1.3%,?,14.1
CC(C)[C@@H](OCc1ccccc1)[C@H](C)/C=N\O[C@@H](C)c1cn([C@@H]2COC[C@@H]2O)nn1,.,8.3%[13.5 µM],.
CCOC(=O)c1cn(CC)c2ccc(S(=O)(=O)N3CC(C)CC(C)C3)cc2c1=O (centres undefined),-17.5%,14.1%,24.3
COc1ccc(NC(=O)/C=N/O)cc1,.,0.9%,.
SMILES,HPGD inh,ALDH1A1 inh,PNC assembly inh
O=C(/C(C=Nc1ccc(Br)cc1)=C(/O)c1ccco1)C(F)(F)F,-3.5%,-4.9%,-2.5
CCC(Sc1nc(N)cc(=O)[nH]1)C(=O)Nc1cc(C)on1 (centres undefined),.,8.9%,.
O=C(Cn1nnc(-c2ccccc2F)n1)Nc1ccc(C(=O)N2CCOCC2)cc1,39.8µM*,-1.0%,-11.0
CC1(C)CC(=O)C(CC2=C(O)CC(C)(C)CC2=O)C(=O)C1,-8.1%,11.2µM*,-6.3
O=C(Cc1ccccc1)NNC(=S)Nc1ccccc1,.,4.4%,.
Cc1cc[n+](-c2nc3ccccc3nc2[N-]S(=O)(=O)c2cccs2)cc1C,-6.3%,2.5%,5.2
Cc1cc(-c2ccco2)n2c(nc3ccccc32)c1C#N,-16.0%,1.4%,61.3
O=C(CSc1nnc(-c2ccc(O)cc2)n1Cc1ccco1)c1cccs1,?,14.1µM*,-23.9
Cc1ccc(N2CN(Cc3ccco3)CNC2=S)c(C)c1,-22.6%,-2.3%,7.3
Oc1ccc(Cl)cc1C1=Nc2ccccc2N=C(c2ccco2)C1,-13.4%,7.3%,-100.0*
O=C(CC1Sc2ccccc2NC1=O)Nc1cccc(-c2nnc3n2CCCCC3)c1 (centres undefined),31.6µM*,-0.7%,-12.8
COc1ccc(/C=N/OCC(=O)Nc2nc3ccccc3s2)cc1,-18.3%,4.6%,?
COc1ccc(CCNC(=O)c2ccc(N(C)S(=O)(=O)c3ccc(C)cc3)cc2)cc1,.,17.4%,.
COC(=O)c1ccc(CSc2nnc(Nc3ccccc3OC)s2)o1,-20.9%,25.1µM*,7.6
O=C(Nc1cc(N2CCOCC2)ncn1)NC1(C(F)(F)F)Oc2ccccc2O1,-2.8%,?,22.4
COC(=O)c1c(NC(=O)C2C3CCC(O3)C2C(=O)O)sc2c1CCCCCC2 (centres undefined),-27.4%,3.0%,15.9
CC1(C(=O)CSc2nc3ccccc3s2)CCC(=O)O1 (centres undefined),-17.6%,?,40.7
O=C(O)CCSc1nnc(-c2cccnc2)n1-c1ccccc1,-11.2%,2.6%,2.1
CCN(CC)S(=O)(=O)c1cc(NS(=O)(=O)c2cc(Cl)ccc2Cl)ccc1C,-6.3%,15.8µM*,-6.0
CC(=O)/C(=C/c1ccc(N(C)C)cc1)C(=O)c1ccccc1,-19.4%,?,?
Cc1nn(C)cc1CNC(=O)/C=C/c1cnn(C)c1,-7.1%,8.8%,-109.0*
CN1CCN(c2cc(N3CCc4ccccc4C3)c(F)cc2[N+](=O)[O-])CC1,-11.4%,-3.8%,46.9
O=C(NNC(=S)NC(=O)c1ccccc1[N+](=O)[O-])c1ccccc1[N+](=O)[O-],-7.7%,-11.1%,42.5
COc1ccc(C(=O)NCCSCc2ccc(C)cc2)cc1,0.3%,2.24µM*,-13.1
COc1ccc(/C=N/Nc2nc(-c3ccc(Cl)cc3)cc(C(F)(F)F)n2)c(OC)c1,-6.6%,5.8%,53.4
SMILES,HPGD inh,ALDH1A1 inh,PNC assembly inh
C=CCn1c(SCC)nc2sc3c(c2c1=O)CCc1ccccc1-3,-5.4%,14.0%,-18.4
Cc1nn(C)cc1CN(C)S(=O)(=O)c1cccc([N+](=O)[O-])c1,.,1.0%,.
COc1ccccc1C(=O)NC(=S)Nc1cc(C(=O)O)ccc1C,.,14.1µM*,.
S=C(Nc1ccccc1Cl)N(CCCN1CCOCC1)Cc1ccccn1,.,-4.2%,.
COCCN(C(=S)Nc1ccccc1OC)C(C)c1cccs1 (centres undefined),-1.1%,5.8%,7.0
CCNC(=O)N(C(=O)NCC)n1c(C)nnc1C,-10.3%,?,-14.6
N#Cc1c(SCC(=O)N2CCCCC2)nsc1SCC(=O)N1CCCCC1,12.6µM*,17.8µM*,17.9
O=c1c2ccccc2nnn1CCO,.,4.6%,.
Cc1nn(C(=O)c2ccco2)c(C)c1Sc1ccc(Cl)cc1,-11.3%,?,19.5
S=C1NC(c2ccccc2)N2C(=S)NC(c3ccccc3)N12 (centres undefined),25.1µM*,12.6µM*,?
Cc1nn(-c2ccccc2)c(NC(=O)c2cccs2)c(-c2ccccc2)c1=O,-2.7%,0.1%,?
COc1cccc(C(=O)NCC2CCCO2)c1 (centres undefined),8.91µM*,1.0%,23.9
COC(=O)c1ccc(CSc2nnc(NCc3ccccc3)s2)o1,14.1µM*,-13.6%,-28.6
N#CCCN1CCN(C(=S)c2ccc(-c3ccc(Cl)cc3)o2)CC1,20µM*,4.47µM*,?
O=C(NCc1ccccc1)C1CCN(S(=O)(=O)N2CCCCCC2)CC1,-3.9%,?,?
CCn1c(-c2ccc(C(C)(C)C)cc2)n[nH]c1=S,?,?,-88.6*
